# Screening data (PubChem BioAssay)
# PfHsp40 yeast – rescue of yeast from PfHsp40 toxicity, primary screen, S. cerevisiae, ATP luminescence; AID 504582, 2011; 340,000 compounds, 0.68% hits; S. cerevisiae expressing PfHsp40, growth rescue; growth rescue, % at 12.5 µM; in the data active = growth rescue above about 28%, passing the limit was not always enough; inconclusive = no clear call, values can overlap the other calls;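 also: yeast W303a lacking pdr1 and pdr3 grown in galactose medium; growth measured after three days at 30 °C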
# BoNT-A LC inh2 – BoNT/A light chain protease inhibitors, primary screen, biochemical, flow cytometry, MLPCN library. Botulinum neurotoxin type A light chain protease (Clostridium botulinum A str. ATCC 3502). multiplex microsphere protease substrate cleavage. inhibition, % at 10 µM. 360,000 compounds, 0.17% hits
# Autofluor counter – counter-screen for toxin protease inhibitors: compound fluorescence; compound autofluorescence counterscreen, microsphere flow cytometry; hits give high values; 360,000 compounds, 3.1% hits; fluorescence intensity (no concentration beside the values); in the data active = fluorescence intensity above about 16000; inconclusive = no clear call, values can overlap the other calls
# MazEF act – activators of E. coli MazEF toxin-antitoxin RNase, primary screen, biochemical, fluorescence, uHTS | Endoribonuclease toxin MazF (Escherichia coli (strain K12)), P0AE70 | FAM/BHQ RNA-DNA oligo cleavage fluorescence, 5 h | activation, % at 20 µM | 350,000 compounds, 0.32% hits | AID 504720, 2011; in the data active = activation above about 50%
# BoNT-F LC inh – BoNT/F light chain protease inhibitors, primary screen, biochemical, flow cytometry, MLPCN library | Botulinum neurotoxin type F light chain protease (Clostridium botulinum) | Multiplex microsphere protease cleavage assay | inhibition, % at 10 µM | 360,000 compounds, 0.22% hits; in the data active = inhibition above about 35%, passing the limit was not always enough; inconclusive = no clear call, values can overlap the other calls
# Anthrax LF inh2 – Bacillus anthracis LF protease inhibitors, primary screen, biochemical, multiplex microsphere, MLPCN library | multiplex microsphere protease cleavage assay | inhibition, % at 10 µM | 360,000 compounds, 0.12% hits | AID 588501, 2011
# Target sequence (P15917 whole entry, looked up): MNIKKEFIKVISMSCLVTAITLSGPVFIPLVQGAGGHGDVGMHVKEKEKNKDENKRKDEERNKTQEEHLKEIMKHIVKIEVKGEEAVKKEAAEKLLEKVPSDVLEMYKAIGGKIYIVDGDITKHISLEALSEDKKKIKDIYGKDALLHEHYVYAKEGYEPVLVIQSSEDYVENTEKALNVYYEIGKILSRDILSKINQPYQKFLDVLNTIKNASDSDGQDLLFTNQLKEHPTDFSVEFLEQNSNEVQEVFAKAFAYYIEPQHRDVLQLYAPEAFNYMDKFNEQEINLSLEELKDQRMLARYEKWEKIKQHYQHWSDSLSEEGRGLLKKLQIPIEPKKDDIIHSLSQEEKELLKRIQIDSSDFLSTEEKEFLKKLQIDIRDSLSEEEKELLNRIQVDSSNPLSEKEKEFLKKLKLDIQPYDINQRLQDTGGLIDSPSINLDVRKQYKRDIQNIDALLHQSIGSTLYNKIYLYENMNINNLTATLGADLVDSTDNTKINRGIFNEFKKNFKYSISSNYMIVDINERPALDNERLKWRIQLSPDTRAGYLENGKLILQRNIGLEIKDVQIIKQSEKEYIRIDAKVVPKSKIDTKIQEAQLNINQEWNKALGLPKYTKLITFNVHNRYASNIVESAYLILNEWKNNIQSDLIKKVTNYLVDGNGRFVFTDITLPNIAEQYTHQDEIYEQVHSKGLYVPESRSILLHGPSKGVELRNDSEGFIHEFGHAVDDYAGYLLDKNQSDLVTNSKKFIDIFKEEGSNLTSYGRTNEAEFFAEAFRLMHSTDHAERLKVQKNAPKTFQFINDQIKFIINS
# Numbers stand for hits; i = inactive; ? = inconclusive; nt = no result shown; + = active, no number. An excerpt weighted towards active compounds, which were near 4.3% of everything screened. Rule as the data show it, unless noted: active = inhibition above about 30%; inconclusive = no clear call, values can overlap the other calls; inactive = below that.
SMILES,PfHsp40 yeast,BoNT-A LC inh2,Autofluor counter,MazEF act,BoNT-F LC inh,Anthrax LF inh2
Nc1cc(C(=O)OCC(=O)N2CCOCC2)ccc1Cl,i,i,i,i,i,i
COc1ccc(C(O)Cc2nccn2C)cc1 (stereo unspecified),i,i,i,i,i,i
Cc1onc(-c2ccccc2Cl)c1C(=O)O/N=C(\N)c1cccc([N+](=O)[O-])c1,nt,i,i,i,i,i
CCOC(=O)c1c(C)[nH]c(C(=O)COC(=O)C2CC2)c1C,i,?,?,i,?,?
O=C(COc1ccccc1Br)Nc1ccc(S(=O)(=O)N2CCCC2)cc1,i,i,i,i,i,i
Cc1cc(C)cc(CC2CC(=O)N(c3cc(C)on3)C2=O)c1 (stereo unspecified),i,i,19958,i,i,i
Nc1c(C(=O)c2ccc(Br)s2)oc2ccccc12,i,i,i,63.9,i,i
COc1cc2c3nnc(-c4ccc(F)cc4)c-3cn(Cc3ccccc3F)c2cc1OC,i,i,i,i,i,i
CC1(C)CC(=O)C=C(c2ccc(Oc3ccccc3)cc2)C1=O,nt,i,i,i,i,i
COc1ccc(-c2ccnc(SCC(=O)N3CCN(c4ccccc4)CC3)n2)cc1,105,i,i,i,i,i
COc1cccc(C2NC(=S)NC3=C2CCc2ccccc23)c1 (stereo unspecified),173,i,i,i,i,i
COc1cc(C(O)c2nc(/C=C/c3ccc(C(F)(F)F)cc3)cs2)ccc1F (stereo unspecified),nt,i,i,nt,i,i
C=CCOc1ccc(CC2C(=O)N(C)C(=O)N(C)C2=O)cc1,i,i,i,i,i,i
O=C(CCC(=O)c1cccs1)Nc1ncccc1O,i,i,i,i,i,i
O=c1ccc2c(-c3ccccc3)c3ccc(O)cc3oc-2c1,i,i,i,nt,88,56
CCOC(=O)C1=C(C)NC(=O)NC1c1ccc(F)cc1 (stereo unspecified),i,i,i,i,i,i
Cc1noc(C)c1C(=O)Nc1nc(C23CC4CC(CC(C4)C2)C3)cs1,i,i,23212,i,i,i
O=C(Cn1c(=O)cnc2ccccc21)Nc1cccc(S(=O)(=O)N2CCOCC2)c1,i,i,i,i,i,i
COc1cccc(NC(=O)NC2CCN(Cc3nnnn3Cc3ccc(F)cc3)CC2)c1,i,i,i,i,i,i
CCCNC(=O)c1cc(SC)ccc1Cl,i,i,20823,i,i,i
O=C(NCCN1CCOCC1)c1cc2sccc2n1Cc1ccc(Cl)cc1,i,i,16131,i,i,i
Cc1onc(-c2ccccc2Cl)c1C(=O)N1C=CC(C(F)(F)Cl)=NCC1,i,i,22372,i,i,i
CCCCN(CCCC)C1=Nc2ccccc2N/C1=C(/C#N)C(=O)OCC,i,64.8,i,i,i,40.1
COC(=O)c1ccc(NC(=O)c2cccc(C)c2[N+](=O)[O-])cc1,i,i,i,i,i,i
CC1(C)Cc2ccccc2-c2nnc(-c3ccc4ccccc4n3)n21,i,i,i,i,i,i
SMILES,PfHsp40 yeast,BoNT-A LC inh2,Autofluor counter,MazEF act,BoNT-F LC inh,Anthrax LF inh2
O=C(Nc1cccc(Cl)c1N1CCCC1)c1ccc(Br)o1,i,i,21468,i,i,i
O=S(=O)(c1ccc(Br)s1)N1CCN(c2ncccn2)CC1,i,i,22792,i,i,i
CC/C(=C(/CC)c1ccc(O)cc1)c1ccc(O)cc1,107,i,i,i,i,i
OC[C@@H]1CN(Cc2ccncc2)C[C@H](n2cnc3c(NCc4ccco4)ncnc32)O1,nt,i,i,nt,i,i
Nc1nonc1C(=O)NCCNCc1cc(Br)ccc1OCc1ccc(F)cc1,i,?,19634,i,i,i
COC(=O)Cn1cc(/C=C2\C(=O)NC(=O)N(c3ccc(OC)cc3)C2=O)c2ccccc21,i,i,i,111,i,i
COc1ccccc1OCCNC(=O)CN1C(=O)NC2(CCCCC2)C1=O,i,i,i,i,i,i
COc1ccc(CCN2C(=NC(=O)CC(C)C)SC3CS(=O)(=O)CC32)cc1OC (stereo unspecified),i,?,i,i,?,i
CCOC(=O)c1ccc(-c2ccc(C3Nc4ccccc4C(=O)N3O)o2)cc1 (stereo unspecified),364,i,i,i,i,i
CC(C)NC(=O)c1cccc(Cn2cc(Cl)cn2)c1,i,i,22543,i,i,i
C#CCOCCOCCOCCNc1nc(N2CCN(C(=O)[C@H](CCCN=C(N)N)n3cc(C(N)[C@@H](C)CC)nn3)CC2)nc(N2CCN(C(=O)[C@H](CCC(=O)O)n3cc([C@@H](N)CO)nn3)CC2)n1 (stereo partly specified),i,i,i,i,i,i
Cn1c(=O)cc(OCC(=O)NCCCN2CCN(c3ccccc3F)CC2)c2ccccc21,i,i,20602,i,i,i
CCc1c(C)nc2cc(-c3ccccc3)[nH]n2c1=O,i,i,i,i,36,i
COc1cc(/C=N/NC(=O)c2cnccn2)cc(OC)c1OC,65.6,i,i,i,i,i
Cc1nc2ccc(F)cc2cc1C(=O)NCc1ccco1,i,i,i,i,i,i
Cc1ccc(S(=O)(=O)N(C)C)cc1NC(=S)N(C)C1CCN(C)CC1,i,i,i,i,i,i
Cc1cc(-n2nc(C)cc2C)n2nc(C)c(-c3ccc(Cl)cc3)c2n1,i,i,17908,i,i,i
O=C(O)CCCCCNC(=O)c1ccncc1,i,?,19428,i,i,i
O=C(Nc1ccc(Cl)cc1)N1CCC(c2ccccc2)C1 (stereo unspecified),i,i,i,i,i,i
CCCC(=O)Nc1ccc(C(=O)NNC(=O)c2cccs2)cc1,i,i,22535,i,i,i
Cc1ccc(C=Nc2cc([N+](=O)[O-])ccc2C)s1,i,i,i,i,i,i
O=S(=O)(c1ccc(Cl)cc1)N1CCN(Cc2ccc(O)c3ncccc23)CC1,102,i,i,i,i,i
CCOC(=O)C1CCN(Cc2cnc(Oc3ccc(C(C)(C)C)cc3)s2)CC1,i,i,21136,i,i,i
O=C1CCC(c2ccccc2)N1C(=O)c1cccnc1 (stereo unspecified),i,i,23368,i,i,i
COc1ccccc1N(C(=O)c1snc(C(N)=O)c1N)C(C(=O)NC1CCCC1)c1ccco1 (stereo unspecified),i,i,23621,i,i,i
CC(C)C[C@H]1CN(CCCC[C@@H]2CNC(=O)C(=O)N2Cc2ccccc2)C(=O)C(=O)N1CC1CCCCC1,nt,i,i,nt,i,i
CCOC(=O)Cc1csc(NC(=O)c2c(-c3c(F)cccc3Cl)noc2C)n1,i,i,21863,i,i,i
Nc1nnc(Cc2c[nH]c3ccccc23)s1,i,i,23973,i,i,i
Fc1ccccc1-c1nc(NCc2ccco2)c2ccccc2n1,i,i,i,i,i,i
